# Screening results as filed in PubChem BioAssay.
# Dicer processing = blocks human Dicer maturation of pre-miR-21; Q9UPY3; cat-ELCCA pre-miR-21 Dicer processing, chemiluminescence; hits give high values; z-score at 25 µM; actives 6% (n = 47,000); in the data active means z-score above about 3, passing the limit was not always enough;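 further: plate controls were vehicle for no effect and no enzyme for full effect; higher signal means more uncleaved substrate so more Dicer inhibition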
# Target sequence (Q9UPY3 whole entry, looked up): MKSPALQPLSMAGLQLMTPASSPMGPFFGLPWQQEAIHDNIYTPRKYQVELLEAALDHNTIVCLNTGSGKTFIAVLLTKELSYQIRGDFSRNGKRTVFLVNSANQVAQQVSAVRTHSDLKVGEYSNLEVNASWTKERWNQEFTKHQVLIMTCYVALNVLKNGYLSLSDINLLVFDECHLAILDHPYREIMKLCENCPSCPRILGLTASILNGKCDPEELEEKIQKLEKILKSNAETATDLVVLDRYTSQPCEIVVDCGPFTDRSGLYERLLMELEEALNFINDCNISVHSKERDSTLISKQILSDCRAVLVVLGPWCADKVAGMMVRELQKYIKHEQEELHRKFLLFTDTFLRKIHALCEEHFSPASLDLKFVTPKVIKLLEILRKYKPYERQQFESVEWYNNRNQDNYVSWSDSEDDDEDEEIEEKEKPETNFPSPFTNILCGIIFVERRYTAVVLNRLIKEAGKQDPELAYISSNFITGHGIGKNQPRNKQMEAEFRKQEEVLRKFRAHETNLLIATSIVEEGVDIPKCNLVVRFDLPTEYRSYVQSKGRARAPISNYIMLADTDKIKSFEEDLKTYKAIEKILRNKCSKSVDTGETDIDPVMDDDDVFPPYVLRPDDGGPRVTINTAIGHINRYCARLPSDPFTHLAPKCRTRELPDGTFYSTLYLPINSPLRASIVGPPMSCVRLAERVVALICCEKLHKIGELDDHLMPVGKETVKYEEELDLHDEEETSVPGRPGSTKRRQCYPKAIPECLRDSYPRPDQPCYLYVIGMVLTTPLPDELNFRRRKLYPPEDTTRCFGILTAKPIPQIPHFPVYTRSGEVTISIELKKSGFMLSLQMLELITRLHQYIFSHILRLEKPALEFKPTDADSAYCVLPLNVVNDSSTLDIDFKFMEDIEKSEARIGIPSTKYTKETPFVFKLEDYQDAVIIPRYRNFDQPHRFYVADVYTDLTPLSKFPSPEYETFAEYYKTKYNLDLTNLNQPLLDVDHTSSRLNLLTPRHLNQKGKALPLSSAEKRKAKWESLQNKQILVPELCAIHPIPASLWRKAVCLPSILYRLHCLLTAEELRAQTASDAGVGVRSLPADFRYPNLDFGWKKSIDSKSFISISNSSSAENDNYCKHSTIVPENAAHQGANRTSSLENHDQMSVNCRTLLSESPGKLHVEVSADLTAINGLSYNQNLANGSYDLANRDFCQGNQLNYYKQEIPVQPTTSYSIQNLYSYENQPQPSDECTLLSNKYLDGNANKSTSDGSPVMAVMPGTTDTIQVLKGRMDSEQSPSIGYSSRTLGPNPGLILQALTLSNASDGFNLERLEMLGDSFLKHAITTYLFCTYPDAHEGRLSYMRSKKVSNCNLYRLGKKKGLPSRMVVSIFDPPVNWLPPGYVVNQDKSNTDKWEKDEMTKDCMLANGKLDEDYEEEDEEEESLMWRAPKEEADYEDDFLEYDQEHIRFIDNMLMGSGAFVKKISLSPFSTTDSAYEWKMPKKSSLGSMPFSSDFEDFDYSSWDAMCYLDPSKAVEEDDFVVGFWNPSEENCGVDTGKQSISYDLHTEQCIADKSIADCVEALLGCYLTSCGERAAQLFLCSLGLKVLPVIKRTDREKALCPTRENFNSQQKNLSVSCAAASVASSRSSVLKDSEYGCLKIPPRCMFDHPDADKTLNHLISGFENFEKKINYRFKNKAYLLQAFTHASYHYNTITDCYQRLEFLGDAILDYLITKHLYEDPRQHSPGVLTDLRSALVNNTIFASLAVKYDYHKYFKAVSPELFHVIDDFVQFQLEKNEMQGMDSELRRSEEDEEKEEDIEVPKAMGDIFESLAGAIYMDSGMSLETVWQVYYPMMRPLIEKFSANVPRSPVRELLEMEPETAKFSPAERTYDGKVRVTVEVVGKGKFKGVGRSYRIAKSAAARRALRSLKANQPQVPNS
# * hit, by the source's call. This is one part of a sample in which hits are shown more often than they occur.
SMILES,Dicer processing
NC(=O)Cn1c(CSc2nc3ccccc3n2Cc2ccccc2)nc2ccccc21,4.2*
CCOC(=O)c1cc(-c2ccccc2)n(-c2ccc(N3CCOCC3)cc2)c1C,4.3*
Cn1cc(C(=O)O/N=C/c2ccc(Cl)cc2)c(C(F)(F)F)n1,1.9
CC(C)(C)c1cc(NC(=O)Nc2ccc(OCc3ccccc3)cc2)no1,0.88
CSc1nn(-c2ccccc2)cc1C(N)=S,-0.12
COc1ccc(C(=O)C[n+]2cc(-c3ccccc3)n3c2CCCCC3)cc1OC,-0.33
O=C(N=S1CCN(c2ncc(C(F)(F)F)cc2Cl)CC1)c1ccccc1,-0.31
CCOC(=O)c1[nH]c(C)c(C(C)=O)c1C,-1
COc1ccc(N2CCCCC2)c([N+](=O)[O-])c1,-1.2
CCC(=O)Oc1ccc2nc(-c3ccc(C)c(C)c3)oc(=O)c2c1,-2.7
CC1C(c2ccccc2)OCCN1CN1C(=O)c2ccccc2C1=O (stereo unspecified),3.7*
CC1(C)CCC(=O)N(c2ccc(OC(F)(F)F)cc2)C1=O,2
COc1ccc(-c2nc3n(n2)C(=O)CC(c2ccc(Cl)cc2)S3)cc1 (stereo unspecified),4.5*
COc1ccc(C2CC(=O)C3=C(C2)Nc2ncnn2C3c2ccccc2)cc1 (stereo unspecified),2.9
COc1cc(/C=C2\CCc3cc(OC)ccc3C2=O)cc(OC)c1,-6.8
Cc1noc(NC(=O)c2ccc(C(F)(F)F)cc2)c1[N+](=O)[O-],4.6*
O=C(CC1(O)C(=O)N(CCc2ccccc2)c2ccc(Br)cc21)c1ccc2c(c1)OCO2 (stereo unspecified),4.1*
CCOc1ccc(N2CCCn3c2nc2c3c(=O)n(CC(=O)O)c(=O)n2C)cc1,0.38
CCOC(=O)c1cc(CC)sc1NC(=O)CC1Sc2ccccc2NC1=O (stereo unspecified),1.3
C=CCN1C(=O)C2(/C(=C(/O)c3ccc(Cl)cc3)C(=O)C(=O)N2CC2CCCO2)c2ccccc21 (stereo unspecified),0.42
Cc1[nH]nc(NC2CCCCC2)c1[N+](=O)[O-],1.1
CSc1nc(N)nc(-c2ccccc2Cl)c1C#N,-1.4
CC(=O)n1sc2nc(C)cc(C)c2c1=O,0.02
CCOC(=O)/C(C)=N/Nc1ccc(F)cc1,0.97
O=S(=O)(NCC1COc2ccccc2O1)c1ccccc1 (stereo unspecified),2.5
SMILES,Dicer processing
COc1ccccc1N1CCN(C(=O)C2CCCCC2)CC1,-0.28
O=C(CSc1nn2cnnc2s1)N(C1CCCCC1)C1CCCCC1,2
NS(=O)(=O)c1ccc(CCNCc2cccs2)cc1,3.1*
Cc1nc2oc3c(-c4ccc(Br)cc4)ncnc3c2c2c1COC(C)(C)C2,-0.79
CS(=O)(=NC(=S)NC(=O)Oc1ccccc1)c1ccc(Cl)cc1 (stereo unspecified),-0.13
CC1(C)CSC(=NC2CCCCC2)N1,3.2*
CCOc1ccccc1C1CC(=O)NC(SCc2cccc3ccccc23)=C1C#N (stereo unspecified),-0.33
C=CCN1C(=O)C(O)(CC(=O)c2ccccc2)c2ccccc21 (stereo unspecified),-0.1
COC(=O)/C=C1\SC(=Nc2ccc(Cl)cc2)N(c2ccc(Cl)cc2)C1=O,-1.8
C=CCOC(=O)c1sc(N2C(=O)c3oc4ccc(C)cc4c(=O)c3C2c2ccc(F)cc2)nc1C (stereo unspecified),-0.01
CCOc1ccc(Nc2nc3ccccc3c(=O)s2)cc1,0.49
COc1cc(C(F)(F)F)nc2ccc(C#CCO)cc12,-1.6
Cc1cc(Cl)ccc1NC(c1cccnc1)c1ccc2cccnc2c1O (stereo unspecified),11*
O=C(CSc1nnc2sc3ccccc3n12)NC(=O)Nc1ccccc1,-0.97
COc1ccc(C2C(C#N)=C(N)Oc3c2sc2ccccc32)cc1OC (stereo unspecified),0.06
CC(=O)c1cc([N+](=O)[O-])c(Nc2ccccc2)s1,0.9
COC(=O)/C(C#N)=C/c1ccc(Cl)cc1,-0.7
CN1CC(=O)N/C1=N\C(=O)Nc1cccc(Cl)c1,-1.5
Cc1ccc(C(C)C)c(OCCN2C(=O)C(=O)c3cccc(C)c32)c1,2.7
Cn1c(-c2ccccc2)cnc1NCc1ccccc1O,1.9
CCOC(=O)CSc1nc(-c2ccccc2)cn1-c1ccccc1,0.37
COC1=C(OC)C2(C=CC1=O)CC(C)(C)N=C2SC (stereo unspecified),1.1
COC(=O)C1=C(C)NC2=C(C(=O)CCC2)C1c1ccc(N2CCOCC2)c([N+](=O)[O-])c1 (stereo unspecified),1.9
CC1(C)CC(=O)C=C(SCc2cccc(Cl)c2)S1,4.5*
Cn1c(CNC(=O)OC(C)(C)C)nnc1SCC(=O)NCc1ccccc1,0.45
SMILES,Dicer processing
CCCCCOC(=O)C1=C(C)NC2=C(C(=O)CCC2)C1c1cccc(Br)c1 (stereo unspecified),-0.42
Clc1ccc2c(c1)c1cc(Cl)ccc1n2CN1CCCCC1,1.5
Oc1ccc(Cl)cc1C1=Nc2ccccc2N=C(c2ccco2)C1,3*
CCOc1cc(S(=O)(=O)n2cnc(C)c2)ccc1F,0.83
COc1ccc2c(c1)c(=O)oc1c(C)c(OCC(=O)O)ccc12,-0.95
CCn1c2c(c(=O)[nH]c1=O)C(c1ccc(F)cc1)C1=C(N2)c2ccccc2C1=O (stereo unspecified),-2.3
Cc1[nH]n(-c2nc3ccccc3[nH]2)c(=O)c1C1OC(=O)c2ccccc21 (stereo unspecified),3.8*
